Experiment in all cases: NCI-60 one-dose screen, 48 h (100 = growth as untreated, 0 = no growth, -100 = all killed)
In one assay the test system is HCT-15 colon. Conditions: 10 µM.
The test system of a further assay is HT29 colon. Conditions: 10 µM.
For another assay, the system named is SNB-75 CNS. As to conditions: 10 µM.
The test system of another assay is SNB-19 CNS. Conditions: 10 µM.
The subject of the next assay is PC-3 prostate. As to conditions: 10 µM.
Another assay has as its system SK-MEL-5 melanoma. As to conditions: 10 µM.
For the next assay, the system named is UACC-62 melanoma. Conditions: 10 µM unless noted.
For another assay, the system named is LOX IMVI melanoma. As to conditions: 10 µM.
For the next assay, the system named is SK-MEL-28 melanoma. As to conditions: 10 µM.
Another assay relates to U251 CNS. As to conditions: 10 µM.

This is part of a sample that, as a whole, favours compounds with a hit. Of some 83,000 tested, about 20% had one in any assay.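 96-well plates, one dose, 48 hours. Percent growth reported; active if below 10.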 Values without a mark were called inactive. Activity calls are given as the source filed them.

As to `O=C(NCc1ccco1)Nc1c(Cl)cc(Cl)cc1Cl`, the growth is 100% with HCT-15 colon; 94.3% in the assay on HT29 colon; 89.1% in the assay with SNB-75 CNS; 103% with SNB-19 CNS; 91.6% in the assay with PC-3 prostate; 100% in the assay on SK-MEL-5 melanoma. Further, the growth in the assay on UACC-62 melanoma was 101%; in the assay with LOX IMVI melanoma it was 99.3%; in the assay with SK-MEL-28 melanoma it was 103%.
As for `O=C(O)[C@@H]1[C@H]2C[C@H]3c4[nH]c5ccccc5c4CCN3C[C@@H]2CC[C@@H]1O`, the growth was 106% in the assay on HCT-15 colon; 103% in the assay on HT29 colon; 88.4% in the assay with SNB-75 CNS; 111% with SNB-19 CNS; 114% in the assay with U251 CNS; 111% with SK-MEL-5 melanoma. The results for the growth in the assay with UACC-62 melanoma, in the assay with LOX IMVI melanoma and in the assay with SK-MEL-28 melanoma were 99.4%, 103% and 120%, respectively.
Regarding `N#CC(=Nc1cccc(F)c1)C1=C(O)c2ccccc2C1=O`, the growth with HCT-15 colon was 76%; in the assay on HT29 colon, 105%; with SNB-75 CNS it was 54.3%; in the assay on SNB-19 CNS, 90.4%; in the assay on PC-3 prostate, 83%; in the assay on SK-MEL-5 melanoma it was 90.7%. In addition, the growth in the assay with UACC-62 melanoma is 82.8%; with LOX IMVI melanoma it was 91.1%.
As for `O=C1OC(c2ccc(F)cc2)CC1CN1CCOCC1` (stereo unspecified), the growth was 110% in the assay on HCT-15 colon; 90.3% in the assay with HT29 colon; 89.1% with SNB-75 CNS; 98.1% with SNB-19 CNS; 88.9% in the assay on PC-3 prostate; 104% in the assay with SK-MEL-5 melanoma. The figures for the growth in the assay on UACC-62 melanoma, in the assay on LOX IMVI melanoma and in the assay on SK-MEL-28 melanoma were 110%, 89.2% and 109%, respectively.
As to `Cc1cc2nc(CO)[nH]c2cc1C`, the growth in the assay with HCT-15 colon was 107%; in the assay on HT29 colon, 102%; with SNB-75 CNS, 90.9%; with SNB-19 CNS, 98%; with U251 CNS it was 108%; in the assay with SK-MEL-5 melanoma it was 112%. For the same compound, the growth was 99.7% in the assay with UACC-62 melanoma, 110% in the assay with LOX IMVI melanoma and 108% in the assay with SK-MEL-28 melanoma.
Turning to `O=S(=O)(Cc1ccccc1)c1ccccc1`, the growth in the assay with HCT-15 colon was 102%; with HT29 colon, 107%; in the assay on SNB-75 CNS, 88.5%; in the assay with SNB-19 CNS, 107%; in the assay on PC-3 prostate, 102%; in the assay on SK-MEL-5 melanoma, 104%. For the same compound, the growth was 111% in the assay with UACC-62 melanoma, 107% in the assay on LOX IMVI melanoma and 98.5% in the assay on SK-MEL-28 melanoma.
Consider `OCc1cccc2ccccc12`, for which the growth in the assay with HCT-15 colon is 101%; in the assay on HT29 colon it was 114%; in the assay with SNB-75 CNS, 86.3%; with SNB-19 CNS, 113%; in the assay on U251 CNS, 108%; in the assay with SK-MEL-5 melanoma, 118%. Besides, the growth was 112% in the assay on UACC-62 melanoma, 102% with LOX IMVI melanoma and 111% with SK-MEL-28 melanoma.
Regarding `O=[N+]([O-])c1cccc(N=Nc2ccc(O)cc2O)c1`, the growth with HCT-15 colon was 48%; with HT29 colon it was 86.2%; with SNB-75 CNS it was 69.7%; with SNB-19 CNS it was 78.2%; in the assay with U251 CNS it was 63.7%; in the assay with PC-3 prostate it was 58.5%. The growth in the assay on SK-MEL-5 melanoma was 74.2%; in the assay with LOX IMVI melanoma, 81.1%; with SK-MEL-28 melanoma, 99.1%.
For `CSC[C@H](NC(=O)COc1cccc2cnccc12)C(=O)NC(Cc1ccccc1)C(O)C(=O)N1CSC[C@H]1C(=O)NC(C)(C)C` (stereo partly specified), the growth with HCT-15 colon was 96.3%; in the assay on HT29 colon, 108%; in the assay on SNB-75 CNS it was -20.5% (active); in the assay with U251 CNS, 102%; in the assay on PC-3 prostate, 96.3%; with SK-MEL-5 melanoma, 102%. Also, the values for the growth with UACC-62 melanoma and with LOX IMVI melanoma were 98.3% and 102%, respectively.
For the compound `COC(=O)CCCCC1=CCC2C(=O)C=C(O)C2C1` (stereo unspecified), the growth in the assay on HCT-15 colon was 96.3%; with HT29 colon, 104%; in the assay on SNB-75 CNS it was 85.5%; in the assay on SNB-19 CNS, 104%; in the assay with PC-3 prostate, 92.5%; in the assay with SK-MEL-5 melanoma it was 102%. The growth in the assay on UACC-62 melanoma is 103%; with LOX IMVI melanoma, 97.5%; in the assay with SK-MEL-28 melanoma it was 100%.
In the case of `O=C(NCCNC(=O)c1ccc(Cl)cc1Cl)c1ccc(Cl)cc1Cl`, the growth is 106% with HCT-15 colon; 118% in the assay with HT29 colon; 102% in the assay with SNB-75 CNS; 110% with SNB-19 CNS; 84.5% in the assay on PC-3 prostate; 98.5% with SK-MEL-5 melanoma. The growth in the assay with UACC-62 melanoma was 91.1%; in the assay on LOX IMVI melanoma, 94.9%; with SK-MEL-28 melanoma it was 104%.
With `C/C(=N\NC(=O)c1ccccc1N)c1ccccc1O`, the growth in the assay with HCT-15 colon was 26.5%; with HT29 colon it was 37%; in the assay on SNB-75 CNS it was 83%; in the assay on SNB-19 CNS, 56.6%; in the assay on PC-3 prostate, 50.3%; with SK-MEL-5 melanoma, 60.5%. Moreover, the growth with UACC-62 melanoma was 32%; with LOX IMVI melanoma, 36.7%; in the assay with SK-MEL-28 melanoma, 60.9%.
Consider `C/C(=C\c1ccc([N+](=O)[O-])cc1)C(=O)O`, for which the growth in the assay on HCT-15 colon is 103%; in the assay on HT29 colon it was 107%; in the assay with SNB-75 CNS, 88.5%; in the assay with SNB-19 CNS, 97.7%; in the assay on PC-3 prostate, 84.2%; in the assay on SK-MEL-5 melanoma it was 97.8%. Besides, the values for the growth in the assay on UACC-62 melanoma, in the assay with LOX IMVI melanoma and in the assay on SK-MEL-28 melanoma were 99.6%, 98.6% and 111%, respectively.
Turning to `O=C(Nc1ccccc1)OCCc1ccccc1`, the growth in the assay with HCT-15 colon was 96.9%; in the assay with HT29 colon it was 95%; in the assay with SNB-75 CNS it was 80.3%; in the assay on SNB-19 CNS, 101%; in the assay with PC-3 prostate it was 91%; with SK-MEL-5 melanoma, 99.3%. For the same compound, the growth in the assay on UACC-62 melanoma is 104%; in the assay on LOX IMVI melanoma, 107%; in the assay with SK-MEL-28 melanoma, 100%.
For `CCOC(=O)C1=C(Nc2ccc(Br)cc2)C(=O)N(CC)C1`, the growth in the assay with HCT-15 colon is 91.4%; in the assay on HT29 colon, 103%; in the assay on SNB-75 CNS, 94.7%; in the assay on SNB-19 CNS, 84%; in the assay on PC-3 prostate it was 101%; in the assay on SK-MEL-5 melanoma, 97.7%. The growth with UACC-62 melanoma was 84.2%; in the assay with LOX IMVI melanoma it was 94.3%; with SK-MEL-28 melanoma it was 101%.
Regarding `CSC(=N\N=C\c1ccc(N(C)C)cc1)/N=C/N(C)C`, the growth in the assay on HCT-15 colon was 96.1%; in the assay on HT29 colon, 113%; in the assay on SNB-75 CNS, 102%; with SNB-19 CNS it was 100%; in the assay with PC-3 prostate, 106%; with SK-MEL-5 melanoma, 101%. Also, the values for the growth in the assay on UACC-62 melanoma and in the assay on SK-MEL-28 melanoma were 112% and 111%, respectively.

The values above are taken from PubChem BioAssay (NCI).
